Compounds without any hit were thinned out: in the full panel of roughly 83,000, 20% have a hit.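 Assay: single dose, 48 h. Readout: percent growth (0 = no net growth; negative = cell death). Active: <10.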 A number with no mark means an inactive call. Activity calls are given as the source filed them.
Legend:
Experiment in all cases: NCI-60 one-dose screen, 48 h (100 = growth as untreated, 0 = no growth, -100 = all killed)
Settings in all cases: 10 µM unless noted
[1] = test system: T-47D breast
[2] = test system: BT-549 breast
[3] = test system: MDA-MB-435 melanoma
[4] = test system: SW-620 colon
[5] = test system: MCF7 breast
[6] = test system: HCT-116 colon
[7] = test system: HCC-2998 colon
[8] = test system: KM12 colon

| SMILES | growth [1] | growth [2] | growth [3] | growth [4] | growth [5] | growth [6] | growth [7] | growth [8] |
| --- | --- | --- | --- | --- | --- | --- | --- | --- |
| Cn1cccc1/C=C1/SC(=S)N(CCc2ccc(O)cc2)C1=O | 42% | 41.4% | -27.9% (active) | 31.6% | 33.8% | 21.4% | 77.4% | 40.5% |
| Nc1c2c(nc3ccc(Cl)cc13)CC(c1ccc(O)cc1)CC2=O (configuration not stated) | 54.8% | 53.3% | -38.5% (active) | 33.8% | 25.1% | 26.2% | 77.9% | 26.7% |
| COc1cnc2c(c1)C(=O)c1c-2n(CCCNC2=NCCS2)c(=O)c2cc([N+](=O)[O-])ccc12 | 14.4% | 35% | -92.7% (active) | -59% (active) | -51.3% (active) | -66.4% (active) | -61.2% (active) | -43.9% (active) |
| N=c1c(S(=O)(=O)c2ccccc2)cc2c(=O)n3ccccc3nc2n1C1CCCC1 | 79.8% | 89.3% | 108% | 99.3% | 93.8% | 91.5% | 103% | 98.5% |
| COC(=O)[C@]12CC[C@@H](C)[C@H](C)[C@@H]1C1=CC[C@@H]3[C@@](C)(CC#N)C4=C(C[C@@]3(C)[C@]1(C)CC2)OC[C@]4(C)C=O | -9.08% (active) | -15.2% (active) | 3.05% (active) | 0.614% (active) | -10.2% (active) | 3.7% (active) | -45.3% (active) | 4.23% (active) |
| Nc1c(C(=O)Nc2c(Cl)cccc2Cl)sc2nc3c(cc12)C(=O)CCC3 | 35.7% | 51.5% | -37.7% (active) | 44.5% | 19.3% | 42.9% | 69.1% | 30.5% |
| CCN(CC)c1ccc(/C=C/c2cc(C)c3ccccc3n2)cc1 | 44% | 93.2% | -6.87% (active) | 22.3% | 21.2% | 22.8% | 62.4% | – |
| CCCCN1CCCCn2c1nc1c2c(=O)n(C)c(=O)n1C | 107% | 108% | 107% | 102% | 103% | 104% | 95.9% | 101% |
| Cc1ccccc1-c1nc(C(Cl)Cl)nc2cc(-c3ccccc3)nn12 | 40.1% | 92.9% | 56.6% | 53.5% | 64% | 55% | 69.2% | 36.5% |
| CN1CCN(CC#CCn2c3c(c4ccccc42)C[C@]2(C)[C@H]4CC[C@@H]5[C@H]6[C@H]7OC(=O)[C@@]6(CCC7(C)C)CC[C@@]5(C)[C@]4(C)CC[C@H]2C3(C)C)CC1 | 104% | 89.5% | 97.8% | 91.2% | 67.7% | 35.1% | 106% | 93.7% |
| CC(=O)O[C@H]1CC[C@@]2(C)[C@@H](CC[C@@H]3[C@@H]2CC(=O)[C@@]2(C)[C@H]3C[C@@H](C3CCCC3=O)[C@@H]2C(C)=O)C1 (some centres not stated) | 91.1% | 103% | 118% | 111% | 98.2% | 90.1% | 107% | 106% |
| Cc1ccc(N(CC(=O)Nc2ccc(S(=O)(=O)NC3CCN(C)CC3)cc2)S(=O)(=O)c2ccc(Cl)cc2)cc1 | 58.4% | 86.6% | -44.3% (active) | 10.1% | 39% | 47.6% | 30.4% | 61.2% |
| CC(C)(C)n1cc(-c2ccnc(NCCCNS(=O)(=O)c3ccc(Cl)cc3)c2)c(-c2cccc(F)c2)n1 | 46.5% | 74.7% | 85.6% | 70.2% | 60.5% | 51.9% | 63.4% | 60.5% |
| COc1ccc2c(c1)C/C(=C\c1cc(-c3ccc4c(c3)OCO4)n[nH]1)C2=O | 23% | 93.9% | 93% | 96.6% | 34.8% | 93.3% | 105% | 85.7% |
| C=C(C)[C@@H]1CC[C@]2(C)CC[C@]3(C)[C@H](CC[C@@H]4[C@@]5(C)CCCNC(C)(C)[C@@H]5CC[C@]43C)[C@@H]12 | 76% | 101% | 84.6% | 2.47% (active) | 33.3% | 5.39% (active) | 66% | 66.8% |
| COc1ccc2c(c1)C(Br)=C(CCO)C2c1ccccc1 (configuration not stated) | 54.3% | 87.7% | 91.8% | 73.2% | 58.8% | 57.3% | 49.3% | 42.8% |

Source: PubChem BioAssay (NCI)
